Source: PubChem BioAssay (NCI)
About 83,000 compounds went through this panel and 20% of them were active in at least one assay; those are over-represented in the sample as a whole.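 The endpoint reported here, percent growth, reads 100 for growth as untreated, 0 for no net growth and -100 for all cells dead.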 Unmarked numbers belong to inactive results. Active and inactive are the calls of the source.

test system: OVCAR-8 ovarian; assay: NCI-60 one-dose screen, 48 h (100 = growth as untreated, 0 = no growth, -100 = all killed); details: 10 µM unless noted
Description: Growth inhibition of the OVCAR-8 human tumor cell line is measured as a screen for anti-cancer activity. Cells are grown in 96 well plates and exposed to the test compound for 48 hours. Compounds are tested at a single concentration, which is 10^-5 M for most compounds. The reported endpoint is percent growth (GI% or GIPRCNT), where numbers from 0 - 100% represent growth inhibition, and numbers from -100% - 0 represent cell death. For example, a value of 40 represents 60% growth inhibition. A value of 0 means no net growth occurred over the course of the experiment. A value of -40 indicates 40% of cells at the beginning of the experiment died by the end of the experiment. A value of -100 means all cells are dead at the end of the experiment.
NCI-60 Human Tumor Cell Lines Screen was performed using the standard one-dose NCI protocol, which is described in more detail at https://dtp.cancer.gov/discovery_development/nci-60/default.htm.
Compounds with GIPRCNT values below 10 were considered active. Activity score was based on GIPRCNT using the following formula: […]
Score is 0 for GIPRCNT values of 100 or above, 50 for GIPRCNT values of 0, and 100 for GIPRCNT values of -100.

Compound	growth
O=C(N=Nc1c(O)[nH]c2ccccc12)c1cc(-c2ccccc2)on1	102%
FC(F)(F)c1[nH]ncc1-c1nc2ccc3n[nH]c(C#Cc4cccnc4)c3c2c2c1CCCC2	45.5%
Clc1ccc2nc3nc4ccc[nH]c4cc3c2c1	87.4%
CN(C)c1ccc(NC(=O)c2ccc(/C=C/C(=O)c3ncc[nH]3)cc2)cc1	26.6%
COc1cccc(-c2nc(SCC(=O)Nc3ccc(C(=O)/C=C/c4ccc(OC)c(OC)c4)cc3)[nH]c(=O)c2C#N)c1	99.2%
N#C/C(=C\c1ccc(-c2ccc(Cl)c(Cl)c2)o1)c1nc(-c2ccco2)cs1	101%
Cc1cc(N2CCCCCC2)nc(NC2CCCC(Nc3ccnc4cc(Cl)ccc34)C2)n1 (stereo not given)	-85.3% (active)
Oc1ccccc1-c1nnc(CNc2ccc(Cl)cc2)o1	18.6%
CCN(CC)c1ccc(/C=N\NC(=O)/C=C/C=C/c2ccc3c(c2)OCO3)c(O)c1	32.9%
COc1ccc(C2C(C#N)=C(N)Oc3n[nH]c(-c4cccs4)c32)cc1I (stereo not given)	95%
O=[N+]([O-])c1ccccc1/C=N\NC(=S)N/N=C/c1ccccc1[N+](=O)[O-]	102%
CN(C)[C@@H]1C(=O)C(C(=O)NCc2nc3[nH]cnc(=S)c3[nH]2)=C(O)[C@@]2(O)C(=O)C3=C(O)c4c(O)cccc4[C@@](C)(O)[C@H]3C[C@@H]12	7.48% (active)
C#CCOc1ccc2ncnc(Nc3cccc(CNC(=O)CCl)c3)c2c1	38.8% [8.25 µM]
CC(C)(C)CC(C)(C)c1ccc(OCCOCC[N+](C)(C)Cc2ccccc2)cc1	-65.7% (active)
CSc1ccc(-c2n[nH]nc2-c2cc3ccccc3s2)cc1	59.3%
COc1ccc(-n2nc(C)c3c(Nc4ccc(NC(=O)Nc5cc(C(F)(F)F)ccc5F)cc4)ncnc32)cc1	26.4%
COc1cc(C=Nc2oc(-c3ccccc3)c(-c3ccccc3)c2C#N)cc(CN2CCCCC2)c1O	105%
Clc1ccc2c(NCCNc3nc(N4CCCCC4)nc4ccccc34)ccnc2c1	-30.5% (active)
O=C(CN1C(=O)/C(=C/c2ccc(Cl)cc2)SC1=S)NCCCN1CCOCC1	103%
O=c1c2c3c(sc2nc(N/N=C/c2cn(-c4ccccc4)nc2-c2ccc(Cl)cc2)n1Cc1ccccc1)CCCC3	98.2%

Compound	growth
O=C(Cc1ccc(/C=C/C(=O)c2ncc[nH]2)cc1)Nc1ccc(F)cc1	-6.92% (active)
COc1cccc(-c2nc3sccn3c2-c2ccnc(NCCCNS(=O)(=O)c3c(Cl)cccc3Cl)c2)c1	51.5%
CCN(CC)S(=O)(=O)c1ccc(OC)c(NC(=O)c2[nH]c(C)c3c2CCCCC3=O)c1	41.1%
Cc1cc(N2CCN(C)CC2)nc(NC2CCCC(Nc3ccnc4cc(Cl)ccc34)C2)n1 (stereo not given)	5.87% (active)
C(=C\c1nccc2c1[nH]c1ccccc12)/c1ccccc1	26.1%
CN(C)c1ccc(N=Nc2ccccn2)c(O)c1	16%
CSc1nc(NCCO)c(C#N)c(-c2cccc([N+](=O)[O-])c2)n1	99.1%
O=c1cc(CSc2nnc(SCc3cc(=O)oc4c3ccc3ccccc34)o2)c2ccc3ccccc3c2o1	94.1%
Cc1ccc(/C=C2\SC(=S)N(CC(=O)NCCCN3CCOCC3)C2=O)cc1	96.4%
Cn1cc(C(=O)c2nc(-c3c[nH]c4ccc(F)cc34)no2)c2cc(F)ccc21	95.9%
CC(=O)O[C@H]1CC[C@]2(C)[C@H]3CC=C4[C@@H]5CC(C)(C)CC[C@]5(C(=O)NCCNCCN)CC[C@@]4(C)[C@]3(C)CC[C@H]2C1(C)C	-85.3% (active)
Cn1cc(C(=O)c2nc(-c3c[nH]c4ccc(Br)cc34)no2)c2cc(F)ccc21	94.6%
COCCNc1ccc2c3c(cccc13)C(=O)N(CCN(C)C)C2=O	22.3%
c1ccc(Cn2cc(-c3nc4ccccc4s3)c3cccnc32)cc1	106%
O=C1Nc2c(ccc(Cl)c2Cl)/C1=C\c1cc(C(F)(F)F)cc(C(F)(F)F)c1	27.1%
COc1ccc2c(c1)c(-c1nonc1-c1cn(C)c3ccccc13)cn2C	35.6%
O=C(Cc1ccc(/C=C/C(=O)c2ncc[nH]2)cc1)Nc1ccccc1	22.1%
CCN1CCN(c2nc(NCCNc3ccnc4cc(Cl)ccc34)c3ccccc3n2)CC1	2.98% (active)
Cc1ncc(C(=O)Nc2ccc(CN3CCN(C)CC3)c(C(F)(F)F)c2)cc1C#Cc1cnc2cccnn12	6.1% (active)
CC(=O)OCCC/C(=C/c1cc2ccccc2c2ccccc12)[N+](=O)[O-]	-100% (active)
